F508del corr: correctors of CFTR F508del function in bronchial epithelial cells; CFBE cells, YFP halide quenching; stimulated with forskolin plus potentiator P3; % fluorescence drop versus neutral controls; activity (quench increase), % at 7.58 µM; 350,000 compounds, 0.36% hits; AID 720511;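 active = mean added fluorescence quench of at least 8% versus neutral control, with both replicates also reaching 8%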;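 also: cells transiently co-express mutant CFTR-F508del with the halide-sensitive YFP; corrector assay measuring rescue of mutant channel to the surface after 24 h compound exposure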
FGF22 binding: FGF22 (human) thermal shift binding | 340,000 compounds, 1.5% hits | recombinant FGF22 thermal shift, SYPRO orange fluorescence; percent of sucrose octasulfate shift, DMSO zero | Q9HCT0 | AID 651658 | activity (Tm shift, normalised), % at 9.99 µM;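 active = mean Tm shift, scaled 0 neutral to 100 positive control, at about 1.3% or above, every replicate too, limit read from the data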
Target sequence (Q9HCT0 whole entry, looked up): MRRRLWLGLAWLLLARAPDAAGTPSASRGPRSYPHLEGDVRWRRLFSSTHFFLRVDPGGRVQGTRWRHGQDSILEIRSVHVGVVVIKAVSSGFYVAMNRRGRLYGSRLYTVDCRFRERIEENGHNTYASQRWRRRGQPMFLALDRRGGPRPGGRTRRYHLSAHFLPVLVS
Vif inh: blocks HIV Vif function; HEK293T cells, Vif self-association by quenched fluorescence, imaging, 24 h; inhibition, % at 7.49 µM; 340,000 compounds, 0.35% hits; AID 602346; in the data active = inhibition above about 50%, passing the limit was not always enough
Of the large screens only hits and unclear results are named; the others gave an inactive call; ! = not active in a repeat. Shown are actives, neighbours in structure and some others; about 1.7% of the full set was active somewhere.

Cc1nnc(N/N=C/c2ccccc2F)n1N	Vif inh 59
COc1cccc(S(=O)(=O)N2C[C@@H](O)COC[C@@H]3O[C@H](CC(=O)N4CCOCC4)CC[C@H]32)c1	none (no result: Vif inh)
Cc1noc(C)c1S(=O)(=O)N(C)C[C@@H]1Oc2ccc(NS(=O)(=O)c3ccc(F)cc3)cc2CC(=O)N([C@H](C)CO)C[C@H]1C	none (no result: Vif inh)
O=C(Cc1ccc(Cl)c(Cl)c1)Nc1cccc2ncccc12	FGF22 binding 43
CN(CC(=O)Nc1ccccc1C(F)(F)F)C(=O)COc1ncnc2sccc12	none (no result: F508del corr)
O=C(N/C=C/n1cnc2cc(C(F)(F)F)ccc21)c1ccccc1F	FGF22 binding 44
C[C@H]1CCCCO[C@H](CN(C)S(=O)(=O)c2ccccc2)[C@@H](C)CN([C@@H](C)CO)C(=O)c2cc(NC(=O)CCCN(C)C)ccc2O1	none (no result: Vif inh)
CO[C@H]1CN(C)C(=O)c2cc(NC(C)=O)ccc2OC[C@@H](C)N(Cc2cncnc2)C[C@@H]1C	none (no result: Vif inh)
COc1ccc(S(=O)(=O)N(C)C[C@@H]2Oc3ccc(NC(=O)NC(C)C)cc3CC(=O)N([C@H](C)CO)C[C@H]2C)cc1	none (no result: Vif inh)
CN(C)c1ccc(C=Cc2ccnc3c(O)cccc23)cc1	Vif inh 51
O=C(Cc1c[nH]c2ccccc12)N1CCN(S(=O)(=O)c2ccc(F)cc2)CC1	none
C[C@H]1[C@@H]2C[C@@]3(O[C@H](c4ccccn4)N=C3C[C@@H]1c1ccccc1)N(Cc1ccncc1)C2=O	FGF22 binding 48.5 (no result: Vif inh)
CN(CCC#N)c1ccc(/C=C(\C#N)c2ccccn2)cc1	none
Cc1ccc(S(=O)(=O)NCCC(=O)NNC(=O)c2ccccc2Cl)cc1C	none
Cc1c(C(=O)N/N=C/c2c(O)ccc3ccccc23)nnn1-c1nonc1N	F508del corr 14
CO[C@H]1CN(C)C(=O)c2ccc(NC(=O)C3CC3)cc2OC[C@@H](C)N(Cc2cccnc2)C[C@H]1C	none (no result: Vif inh)
Cc1c(C(=O)/C=C/N(C)C)nnn1-c1ccc(Cl)cc1Cl	none
CCOC(=O)c1c(N2C(=O)Nc3ccccc3N2O)n[nH]c1-c1cccc(OC)c1	FGF22 binding 42.9
COc1ccc2c3c([nH]c2c1)[C@@H](CO)N(Cc1ccncc1)CC31CCN(C(=O)Cc2ccncc2)CC1	none (no result: Vif inh)
Cc1ccccc1OCC1CNC(=O)O1 (stereo not drawn)	FGF22 binding 43
CCn1c(Cc2ccccc2)nnc1SCC(=O)NC(C)(C)C	none
Cc1ccccc1-c1ccccc1[C@H]1[C@@H](CO)N(C(=O)c2ccc(F)cc2)[C@H]1C#N	none (no result: Vif inh)
Cc1ccc2[nH]c(CN3CCC(CO)(CC4CCCCO4)CC3)c(C)c2c1 (stereo not drawn)	FGF22 binding 42.9 (no result: Vif inh)
COc1ccc(Oc2ccc(/C=N/NC(=O)c3cccnc3)cc2[N+](=O)[O-])cc1	FGF22 binding 43
C[C@H]1CN([C@@H](C)CO)C(=O)c2cc(C#CC(C)(C)O)cnc2O[C@H]1CN(C)Cc1ccccn1	none (no result: Vif inh)
CC(C)[C@H](C)NC(=O)N(C)C[C@@H]1OCc2ccccc2-c2ccccc2C(=O)N([C@H](C)CO)C[C@@H]1C	none (no result: Vif inh)
O=C(C[C@H]1CC[C@@H]2[C@H](COC[C@H](O)CN2CCC(F)(F)F)O1)NCC1CCCCC1	none (no result: Vif inh)
Cc1c(CCCl)c(Cl)n2c(nc3ccccc32)c1C#N	Vif inh 61
O=c1nc(N/N=C/c2ccccn2)cn[nH]1	FGF22 binding 44.0
CN1CCN(C(=O)C[C@H]2CC[C@H]3[C@@H](COC[C@@H](O)CN3Cc3cccc(F)c3)O2)CC1	FGF22 binding 43.2! (no result: Vif inh)
O=C(C[C@@H]1CC[C@@H]2[C@H](COC[C@@H](O)CN2Cc2nccs2)O1)NCc1ccccc1F	none (no result: Vif inh)
O=C(c1ccco1)N1CCN(C(=O)c2ccccc2OC(=O)C23CC4CC(CC(C4)C2)C3)CC1	none (no result: F508del corr, FGF22 binding)
CC(=O)Nc1cccc(/C(C)=N/Nc2nc3ccccc3s2)c1	FGF22 binding 43.1
C[C@@H]1CN([C@H](C)CO)C(=O)c2cc(Br)cnc2O[C@H]1CN(C)Cc1ccncc1	none (no result: Vif inh)
CCNC1(C(N)=O)CCN(Cc2ccccc2)CC1	none
CCN(C[C@H]1N[C@@](Cc2ccccc2)(C(=O)OC)[C@H]2C(=O)N(C)C(=O)[C@@H]12)C(=O)c1ccc(C(C)(C)C)cc1	none
Cc1cc(C)c(C(=O)CN2C(=O)NC3(CCC(C)CC3)C2=O)cc1C (stereo not drawn)	none
CO[C@@H]1CN(C)C(=O)c2cc(NC(=O)Nc3cccc(F)c3)ccc2OC[C@H](C)NC[C@@H]1C	none (no result: Vif inh)
COc1ccc(S(=O)(=O)N2C[C@@H](O)COC[C@H]3O[C@@H](CC(=O)NCc4ccc(Cl)c(Cl)c4)CC[C@@H]32)cc1	none (no result: Vif inh)
Cc1ccc(S(=O)(=O)NCC[C@@H]2CC[C@H](NC(=O)NC(C)C)[C@@H](CO)O2)cc1	none (no result: Vif inh)
Clc1cccc(Cc2c(-c3ccco3)nc3ccc(Cl)cn23)c1	FGF22 binding 1.7 (no result: Vif inh)
CCCOc1ccc(-c2cn3ccccc3n2)cc1	FGF22 binding 43
O=C(Nc1ncc2c(n1)-c1ccccc1CC2)C1CC1	none
CCC(=O)N(C)C[C@@H]1Oc2cc(-c3ccc(OC)cc3)ccc2S(=O)(=O)N([C@@H](C)CO)C[C@@H]1C	none (no result: Vif inh)
COC(=O)c1ccc(Cc2ccc(C(=O)OC)o2)o1	none (no result: F508del corr, FGF22 binding)
COc1cccc(CNC(=O)C[C@H]2CC[C@@H](NC(C)=O)[C@H](CO)O2)c1	none (no result: Vif inh)
OC(CN1CCN(Cc2ccccc2)CC1)c1ccc(Br)cc1 (stereo not drawn)	none
NC(=O)CC(NC(=O)c1ccc(Br)cc1)c1ccc(NC2CCCCCC2)c([N+](=O)[O-])c1 (stereo not drawn)	Vif inh 70
COc1ccc(-n2nc(C(N)=O)c(O)cc2=O)cc1	none
O=C(C[C@@H]1C=C[C@@H](NC(=O)Nc2cccc(F)c2)[C@H](CO)O1)NCC1CC1	none (no result: Vif inh)
COCC(=O)N1C[C@H](C)[C@H](OC)CN(C)C(=O)c2ccc(NC(=O)c3ccc(OC)cc3)cc2OC[C@H]1C	none (no result: Vif inh)
C[C@@H]1CN([C@@H](C)CO)C(=O)c2cc(C#CCN(C)C)cnc2O[C@H]1CN(C)C(=O)Cc1cccnc1	none (no result: Vif inh)
O=C(/C=C/c1ccc([N+](=O)[O-])cc1)OCc1cnc(-c2ccccc2)o1	FGF22 binding 44
Cc1nonc1CN(C)C(=O)c1ccc(OC2CCN(C(=O)c3cccnc3)CC2)cc1	FGF22 binding 44.1
Cn1c(SCC(=O)c2ccccc2)nnc1-c1ccccn1	none
O=C(c1cccc(C(=O)N2CCN(Cc3ccccc3)CC2)c1)N1CCN(Cc2ccccc2)CC1	none (no result: F508del corr, FGF22 binding)
O=C(CSc1n[nH]c(=O)[nH]c1=O)c1ccc([N+](=O)[O-])cc1	none
COc1ccc2c(c1)C(=NO)c1cc(OC)ccc1-2	none (no result: F508del corr, FGF22 binding)
Cn1cc(CNC(=O)c2sc3cccc(Cl)c3c2Cl)cn1	none (no result: F508del corr, FGF22 binding)
C[C@@H]1CN([C@H](C)CO)C(=O)CCCn2cc(nn2)CO[C@H]1CN(C)C	none (no result: Vif inh)

Bioassay records deposited in PubChem BioAssay by Broad Institute.
